Experimental data: PubChem BioAssay AID1159580 (chemical genetic matrix, 2015)
Several values for one entry are separate records, joined by “and”; a condition that tells them apart may be missing. Equal entries are not always repeated. The campaign covered roughly 5,500 compounds. About 2,000 (36%) were called active. Inconclusive results (about 18%) are left out. Cut-off read from the data, not from the text of the source: active = normalized growth mostly below about 0.91 (no sharp cut-off); inconclusive = no clear call, values can overlap the other calls; inactive = mostly above about 0.92. The list shows a part of the results.

Assay: chemical genetic growth profiling, strain panel (AID 1159580);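 note: tested at 20 µM; growth read once vehicle control cultures reached saturation at 30 °C; 1 = growth at the plate median or of vehicle wells; lower values mean less growth of the strain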
Details: S. cerevisiae deletion strains, growth OD

Measured: normalized growth

CC(C)=CCOc1cc2oc(=O)ccc2cc1O
active: locus YDL192W, strain arf1, active compounds read low 0.879 | locus YDR318W, strain mcm21, active compounds read low 0.902 | locus YDR392W, strain spt3, active compounds read low 0.706 | locus YDR502C, strain sam2, active compounds read low 0.909 | locus YER155C, strain BEM2 (second series), active compounds read low 0.685 | locus YER167W, strain BCK2, active compounds read low 0.881 | locus YGL086W, strain mad1, active compounds read low 0.882 | locus YGL253W, strain hxk2, active compounds read low 0.899 | locus YGR252W, strain gcn5, active compounds read low 0.713 | locus YHR129C, strain ARP1, active compounds read low 0.918 | locus YHR200W, strain rpn10, active compounds read low 0.895 | locus YIL066C, strain RNR3, active compounds read low 0.85 | locus YKR001C, strain vps1, active compounds read low 0.662 | locus YLR039C, strain RIC1, active compounds read low 0.647 | locus YLR320W, strain mms22, active compounds read low 0.848 | locus YLR330W, strain CHS5, active compounds read low 0.839 | locus YLR418C, strain cdc73, active compounds read low 0.753 | locus YML032C, strain rad52, active compounds read low 0.895 | locus YMR223W, strain ubp8, active compounds read low 0.894 | locus YMR307W, strain GAS1, active compounds read low 0.596 | locus YNL071W, strain lat1, active compounds read low 0.898 | locus YNL233W, strain BNI4, active compounds read low 0.792 | locus YNL307C, strain MCK1, active compounds read low 0.786 | locus YOL147C, strain pex11, active compounds read low 0.885 | locus YOR184W, strain ser1, active compounds read low 0.72 | locus YPL051W, strain arl3, active compounds read low 0.895 | locus YPR163C, strain tif3, active compounds read low 0.849 | strain wtn01, active compounds read low 0.877
inactive: locus YAL021C, strain ccr4, active compounds read low 0.977 | locus YAL026C, strain drs2, active compounds read low 0.919 | locus YAL030W, strain snc1, active compounds read low 0.978 | locus YBL061C, strain skt5, active compounds read low 0.94 | locus YBR009C, strain hhf1, active compounds read low 0.937 | locus YBR021W, strain FUR4, active compounds read low 0.876 | locus YBR023C, strain chs3, active compounds read low 0.929 | locus YBR171W, strain sec66, active compounds read low 0.915 | locus YBR229C, strain ROT2, active compounds read low 0.967 | locus YBR231C, strain swc5, active compounds read low 0.93 | locus YBR279W, strain paf1, active compounds read low 0.962 | locus YCL011C, strain gbp2, active compounds read low 0.911 | locus YCL016C, strain dcc1, active compounds read low 0.965 | locus YCL029C, strain bik1, active compounds read low 0.961 | locus YCL061C, strain MRC1, active compounds read low 0.94 | locus YCL069W, strain vba3, active compounds read low 0.94 | locus YCR088W, strain abp1, active compounds read low 0.957 | locus YDL005C, strain med2, active compounds read low 0.956 | locus YDL035C, strain GPR1, active compounds read low 0.894 | locus YDL040C, strain nat1, active compounds read low 0.951 | locus YDL074C, strain BRE1, active compounds read low 0.808 | locus YDL101C, strain DUN1, active compounds read low 0.935 | locus YDL185W, strain tfp1, active compounds read low 0.965 | locus YDR001C, strain nth1, active compounds read low 0.965 | locus YDR069C, strain doa4, active compounds read low 0.944 | locus YDR101C, strain arx1, active compounds read low 0.919 | locus YDR137W, strain rgp1, active compounds read low 0.881 | locus YDR159W, strain sac3, active compounds read low 0.881 | locus YDR162C, strain NBP2, active compounds read low 0.876 | locus YDR195W, strain ref2 1.02 | locus YDR297W, strain sur2, active compounds read low 0.969 | locus YDR334W, strain swr1, active compounds read low 0.927 | locus YDR335W, strain msn5, active compounds read low 0.968 | locus YDR388W, active compounds read low 0.96 | locus YEL003W, strain gim4, active compounds read low 0.935 | locus YEL037C, strain rad23, active compounds read low 0.941 | locus YEL061C, strain CIN8 (second series), active compounds read low 0.938 | locus YEL061C, strain CIN8, active compounds read low 0.957 | locus YER015W, strain faa2, active compounds read low 0.937 | locus YER016W, strain bim1, active compounds read low 0.962 | locus YER110C, active compounds read low 0.971 | locus YER111C, strain swi4, active compounds read low 0.95 | locus YER155C, strain BEM2, active compounds read low 0.962 | locus YFR010W, strain ubp6, active compounds read low 0.942 | locus YGL078C, strain dbp3, active compounds read low 0.97 | locus YGL167C, strain pmr1, active compounds read low 0.939 | locus YGL173C, strain kem1, active compounds read low 0.926 | locus YGL227W, strain vid30, active compounds read low 0.957 | locus YGL240W, strain doc1, active compounds read low 0.886 | locus YGL248W, strain PDE1, active compounds read low 0.9 | locus YGR135W, strain pre9, active compounds read low 0.915 | locus YHR013C, strain ard1, active compounds read low 0.955 | locus YHR027C, strain rpn1, active compounds read low 0.956 | locus YHR030C, strain SLT2, active compounds read low 0.947 | locus YHR079C, strain IRE1 (second series), active compounds read low 0.974 | locus YHR079C, strain IRE1, active compounds read low 0.936 | locus YHR094C, strain hxt1, active compounds read low 0.97 | locus YHR142W, strain chs7, active compounds read low 0.878 | locus YIL073C, strain SPO22, active compounds read low 0.975 | locus YIL125W, strain kgd1, active compounds read low 0.948 | locus YIR030C, strain dcg1, active compounds read low 0.97 | locus YJL092W, strain hpr5, active compounds read low 0.927 | locus YJL095W, strain BCK1 (second series), active compounds read low 0.948 | locus YJL095W, strain BCK1, active compounds read low 0.858 and 0.946 | locus YJL115W, strain asf1, active compounds read low 0.949 | locus YJL129C, strain trk1, active compounds read low 0.904 | locus YJL134W, strain LCB3, active compounds read low 0.963 | locus YJL154C, strain vps35, active compounds read low 0.966 | locus YJL164C, strain tpk1, active compounds read low 0.974 | locus YJL166W, strain qcr8, active compounds read low 0.94 | locus YJL168C, strain set2, active compounds read low 0.977 | locus YJL187C, strain SWE1 (second series), active compounds read low 0.889 | locus YJL187C, strain SWE1, active compounds read low 0.951 | locus YJR066W, strain TOR1, active compounds read low 0.92 | locus YKL009W, strain mrt4, active compounds read low 0.916 | locus YKL068W, active compounds read low 0.97 | locus YKL085W, strain MDH1 (second series), active compounds read low 0.959 | locus YKL085W, strain MDH1, active compounds read low 0.959 | locus YKL160W, strain elf1, active compounds read low 0.981 | locus YKL190W, strain CNB1, active compounds read low 0.953 | locus YKR026C, strain gcn3, active compounds read low 0.927 | locus YKR091W, strain srl3, active compounds read low 0.96 | locus YLL001W, strain dnm1, active compounds read low 0.964 | locus YLL026W, active compounds read low 0.941 | locus YLL041C, strain sdh2, active compounds read low 0.934 | locus YLR027C, strain aat2, active compounds read low 0.939 | locus YLR058C, strain SHM2, active compounds read low 0.905 | locus YLR102C, strain apc9, active compounds read low 0.974 | locus YLR113W, strain HOG1, active compounds read low 0.977 | locus YLR221C, strain rsa3, active compounds read low 0.916 | locus YLR258W, strain gsy2, active compounds read low 0.951 | locus YLR262C, strain YPT6 (second series), active compounds read low 0.956 | locus YLR268W, strain sec22, active compounds read low 0.9 | locus YLR342W, strain FKS1, active compounds read low 0.946 | locus YLR357W, strain rsc2, active compounds read low 0.952 | locus YLR370C, strain arc18, active compounds read low 0.925 | locus YLR371W, strain rom2, active compounds read low 0.934 | locus YLR384C, strain iki3, active compounds read low 0.966 | locus YML016C, strain PPZ1, active compounds read low 0.948 | locus YML120C, strain ndi1, active compounds read low 0.953 | locus YML124C, strain tub3, active compounds read low 0.949 | locus YMR058W, strain fet3, active compounds read low 0.934 | locus YMR078C, strain ctf18, active compounds read low 0.963 | locus YMR125W, strain sto1, active compounds read low 0.956 | locus YMR129W, active compounds read low 0.961 | locus YMR205C, strain PFK2, active compounds read low 0.934 | locus YMR231W, strain pep5, active compounds read low 0.929 | locus YNL067W, strain RPL9B, active compounds read low 0.912 | locus YNL128W, strain TEP1, active compounds read low 0.929 | locus YNL183C, strain NPR1, active compounds read low 0.923 | locus YNL209W, strain ssb2, active compounds read low 0.971 | locus YNL248C, strain rpa49, active compounds read low 0.98 | locus YNL250W, strain rad50, active compounds read low 1 | locus YNL271C, strain bni1, active compounds read low 0.97 | locus YNL298W, strain CLA4, active compounds read low 0.955 | locus YNL322C, strain KRE1 (second series), active compounds read low 0.928 | locus YNR049C, strain mso1, active compounds read low 0.942 | locus YNR052C, strain pop2, active compounds read low 0.997 | locus YOL012C, strain htz1 0.93 | locus YOR001W, strain rrp6, active compounds read low 0.906 | locus YOR061W, strain CKA2, active compounds read low 0.959 | locus YOR069W, strain VPS5, active compounds read low 0.951 | locus YOR070C, strain gyp1, active compounds read low 0.947 | locus YOR080W, strain dia2, active compounds read low 0.947 | locus YOR083W, strain WHI5, active compounds read low 0.977 | locus YOR106W, strain vam3, active compounds read low 0.94 | locus YOR136W, strain idh2, active compounds read low 0.957 | locus YOR144C, strain elg1, active compounds read low 0.945 | locus YOR231W, strain MKK1, active compounds read low 0.924 | locus YOR265W, strain rbl2, active compounds read low 0.949 | locus YOR270C, strain vph1, active compounds read low 0.799 | locus YOR290C, strain snf2, active compounds read low 0.917 | locus YOR316C, strain cot1, active compounds read low 0.973 | locus YPL078C, strain atp4, active compounds read low 0.962 | locus YPL106C, strain sse1, active compounds read low 0.908 | locus YPL240C, strain hsp82, active compounds read low 0.937 | locus YPL241C, strain CIN2, active compounds read low 0.963 | locus YPL256C, strain CLN2, active compounds read low 0.906 | locus YPR119W, strain clb2, active compounds read low 0.971 | locus YPR141C, strain kar3, active compounds read low 0.974 | locus YPR167C, strain met16, active compounds read low 0.942
